Laboratory results reported in publication PMC8384837, “Expanding the binding specificity for RNA recognition by a PUF domain”.

Assays:
Assay in all cases: yeast three-hybrid, YBZ-1, SC-Leu-His + 0.5 mM 3-AT, 4 days
Details in all cases: tags: N-Gal4 AD-HA kept; label: inside an RPR1-promoter hybrid RNA with tandem MS2 sites; ssRNA
PUM1 PUF domain R5-FHC = PUM1 PUF domain R5-FHC (Homo sapiens, UniProt Q14671 828-1176, C1007F;R1008H;Q1011C)
How it was run: (§1)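 Repeat regions from input (SC-Leu) and selection (SC-Leu-His + 0.5 mM 3-AT) plates were PCR-amplified and Illumina-sequenced after four days of growth. The cells were strain YBZ-1 with a LexA–MS2 coat fusion and a HIS3 reporter, co-expressing Pumilio-1 PUF domain libraries and matching RNA elements from a centromeric plasmid. The interaction score is the log change in variant frequency from input to selection, taken in log2 with a pseudocount of 1 for absent variants.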

PUM1 PUF domain R1-KSV = PUM1 PUF domain R1-KSV (Homo sapiens, UniProt Q14671 828-1176, S863K;R864S;Q867V)
How it was run: as §1

PUM1 PUF domain R4-DWV = PUM1 PUF domain R4-DWV (Homo sapiens, UniProt Q14671 828-1176, N971D;H972W;Q975V)
How it was run: as §1

PUM1 PUF domain R3-VWP = PUM1 PUF domain R3-VWP (Homo sapiens, UniProt Q14671 828-1176, C935V;R936W;Q939P)
How it was run: as §1

PUM1 PUF domain R7-KFW = PUM1 PUF domain R7-KFW (Homo sapiens, UniProt Q14671 828-1176, S1079K;N1080F;E1083W)
How it was run: as §1

PUM1 PUF domain R6-RFA = molecular target: T1, PUM1 PUF domain R6-RFA (Homo sapiens, UniProt Q14671 828-1176, N1043R;Y1044F;Q1047A)
T1 sequence: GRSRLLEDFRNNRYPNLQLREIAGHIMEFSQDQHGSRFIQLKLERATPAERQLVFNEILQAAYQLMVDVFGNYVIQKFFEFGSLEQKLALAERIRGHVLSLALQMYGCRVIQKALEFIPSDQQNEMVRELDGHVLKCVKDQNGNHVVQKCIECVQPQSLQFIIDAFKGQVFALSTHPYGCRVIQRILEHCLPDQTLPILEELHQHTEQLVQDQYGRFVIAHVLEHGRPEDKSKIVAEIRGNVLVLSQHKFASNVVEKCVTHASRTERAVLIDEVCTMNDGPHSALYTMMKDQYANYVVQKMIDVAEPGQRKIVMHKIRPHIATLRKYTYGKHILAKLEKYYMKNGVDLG
How it was run: as §1

PUM1 PUF domain R3-MYH = PUM1 PUF domain R3-MYH (Homo sapiens, UniProt Q14671 828-1176, C935M;R936Y;Q939H)
How it was run: as §1

PUM1 PUF domain R8-VWR = PUM1 PUF domain R8-VWR (Homo sapiens, UniProt Q14671 828-1176, N1122V;Y1123W;Q1126R)
How it was run: as §1

PUM1 PUF domain R2-NRW = PUM1 PUF domain R2-NRW (Homo sapiens, UniProt Q14671 828-1176, Y900R;Q903W)
How it was run: as §1

PUM1 PUF domain R8-IFM = PUM1 PUF domain R8-IFM (Homo sapiens, UniProt Q14671 828-1176, N1122I;Y1123F;Q1126M)
How it was run: as §1

“GGCUAGAACUAGUGGAUCCCCCGGCGCCCGGCGGCUCGAGCCCGGGUAAGUGUGAAUAGUCUGCAUGCCGCCGGGCGCCAUGCCUGCAGGUCGACUCUAGAAAACAUG” was tested, and the binding signal (PUM1 PUF domain R5-FHC) was 3.55 log2 enrichment (interaction score).

In the case of “GGCUAGAACUAGUGGAUCCCCCGGCGCCCGGCGGCUCGAGCCCGGGUAAGUGUUAAUAGUCUGCAUGCCGCCGGGCGCCAUGCCUGCAGGUCGACUCUAGAAAACAUG”, the binding signal (PUM1 PUF domain R5-FHC) is reported as 4.26 log2 enrichment (interaction score).

In the case of “GGCUAGAACUAGUGGAUCCCCCGGCGCCCGGCGGCUCGAGCCCGGGUAAGUGUAAAUGGUCUGCAUGCCGCCGGGCGCCAUGCCUGCAGGUCGACUCUAGAAAACAUG”, the binding signal (PUM1 PUF domain R1-KSV) is reported as 1.55 log2 enrichment (interaction score).

With “GGCUAGAACUAGUGGAUCCCCCGGCGCCCGGCGGCUCGAGCCCGGGUAAGUGUAUAUAGUCUGCAUGCCGCCGGGCGCCAUGCCUGCAGGUCGACUCUAGAAAACAUG” the binding signal (PUM1 PUF domain R4-DWV) was 6.48 log2 enrichment (interaction score).

With “GGCUAGAACUAGUGGAUCCCCCGGCGCCCGGCGGCUCGAGCCCGGGUAAGUGUAAAUUGUCUGCAUGCCGCCGGGCGCCAUGCCUGCAGGUCGACUCUAGAAAACAUG” the binding signal (PUM1 PUF domain R1-KSV) was 2.75 log2 enrichment (interaction score).

“GGCUAGAACUAGUGGAUCCCCCGGCGCCCGGCGGCUCGAGCCCGGGUAAGUGUAAUUAGUCUGCAUGCCGCCGGGCGCCAUGCCUGCAGGUCGACUCUAGAAAACAUG” was tested, and the binding signal (PUM1 PUF domain R3-VWP) was 3.12 log2 enrichment (interaction score).

“GGCUAGAACUAGUGGAUCCCCCGGCGCCCGGCGGCUCGAGCCCGGGUAAGUCUAAAUAGUCUGCAUGCCGCCGGGCGCCAUGCCUGCAGGUCGACUCUAGAAAACAUG” was tested, and the binding signal (PUM1 PUF domain R7-KFW) was 3.75 log2 enrichment (interaction score).

For “GGCUAGAACUAGUGGAUCCCCCGGCGCCCGGCGGCUCGAGCCCGGGUAAGUGAAAAUAGUCUGCAUGCCGCCGGGCGCCAUGCCUGCAGGUCGACUCUAGAAAACAUG”, the binding signal (PUM1 PUF domain R6-RFA) was 1.03 log2 enrichment (interaction score).

In the case of “GGCUAGAACUAGUGGAUCCCCCGGCGCCCGGCGGCUCGAGCCCGGGUAAGUGUAAAUAGUCUGCAUGCCGCCGGGCGCCAUGCCUGCAGGUCGACUCUAGAAAACAUG”, the binding signal (PUM1 PUF domain R3-MYH) is reported as 3.93 log2 enrichment (interaction score), the binding signal (PUM1 PUF domain R8-VWR) is reported as 4.37 log2 enrichment (interaction score) and the binding signal (PUM1 PUF domain R3-VWP) is reported as 7.08 log2 enrichment (interaction score). For the same sequence, the binding signal (PUM1 PUF domain R2-NRW) was 6.69 log2 enrichment (interaction score) and the binding signal (PUM1 PUF domain R6-RFA) was 4.04 log2 enrichment (interaction score).

“GGCUAGAACUAGUGGAUCCCCCGGCGCCCGGCGGCUCGAGCCCGGGUAAGCGUAAAUAGUCUGCAUGCCGCCGGGCGCCAUGCCUGCAGGUCGACUCUAGAAAACAUG” was tested, and the binding signal (PUM1 PUF domain R8-IFM) was 2.25 log2 enrichment (interaction score) and the binding signal (PUM1 PUF domain R8-VWR) was 4.44 log2 enrichment (interaction score).
